Sampled rows, rich in hits. Any-hit rate of the full collection: about 2.3%.
M1 PAM = potentiates human M1 receptor response to acetylcholine; P11229; CHO-K1 hM1, Fluo-8 calcium fluorescence, ACh EC20; 0% = ACh EC20, 100% = maximal ACh; activation, % at 3 µM; hit rate 0.088% among 360,000; AID 588819; in the data active = activation above about 19%, passing the limit was not always enough
Target sequence (P11229 whole entry, looked up): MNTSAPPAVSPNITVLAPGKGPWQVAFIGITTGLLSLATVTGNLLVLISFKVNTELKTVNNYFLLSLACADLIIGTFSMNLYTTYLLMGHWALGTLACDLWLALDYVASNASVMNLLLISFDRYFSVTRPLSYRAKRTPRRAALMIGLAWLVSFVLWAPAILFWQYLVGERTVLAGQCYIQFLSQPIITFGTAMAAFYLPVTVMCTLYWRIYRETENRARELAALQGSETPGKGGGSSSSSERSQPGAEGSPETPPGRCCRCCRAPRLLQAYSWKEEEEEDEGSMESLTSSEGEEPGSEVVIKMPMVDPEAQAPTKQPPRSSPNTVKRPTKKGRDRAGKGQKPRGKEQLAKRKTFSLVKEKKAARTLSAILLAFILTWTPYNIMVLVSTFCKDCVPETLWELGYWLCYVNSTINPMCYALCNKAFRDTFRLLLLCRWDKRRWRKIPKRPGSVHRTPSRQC
CHRM1 agonist = human M1 muscarinic receptor agonism; CHO-K1 hM1, Fluo-8 calcium fluorescence, agonist mode; 0% DMSO, 100% acetylcholine EC100; activation, % at 3 µM; hit rate 0.33% among 360,000; AID 588814;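 active = activation above the run's mean compound activation plus 3 SD, cut at about 16% in these data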;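 also: peak over basal fluorescence ratio within a 140 s kinetic read after compound addition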
CHO-K1 Ca PAM = M1 PAM counterscreen hit in parental CHO-K1 cells; ATP EC20, Fluo-8 calcium fluorescence; 0% at ATP EC20, 100% at ATP max; activation, % at 3 µM; hit rate 0.02% among 360,000; AID 602247;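 active = activation above the run cutoff, the mean activation of all test compounds plus 3 SD, cut at about 40% in these data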;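 also: peak over basal fluorescence ratio in a 140 s read after ATP addition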
CHO-K1 Ca antag = nonselective inhibitor or artifact in parental CHO-K1 cells | ATP-induced calcium, Fluo-8 fluorescence | inhibition, % at 3 µM | hit rate 0.6% among 360,000 | AID 602250;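 active = inhibition above a per-plate cutoff, the plate's mean sample inhibition plus 3 SD, cut at about 24% in these data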
CHO-K1 Ca ag = nonselective activator or artifact in parental CHO-K1 cells; hit rate 0.48% among 360,000; activation, % at 3 µM; AID 602248; Fluo-8 calcium fluorescence; scaled to maximal ATP response, vehicle zero; in the data active = activation above about 15%;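 also: untransfected CHO-K1 host cells lacking M1 receptor as counterscreen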
CHRM1 antagonist = human CHRM1 antagonism. CHO-K1 hM1, Fluo-8 calcium fluorescence, ACh EC80 antagonist. hit rate 1.3% among 360,000. inhibition, % at 3 µM;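 active = percent inhibition above its own plate's cutoff, namely the mean of that plate's compound wells plus 3 SD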;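 also: peak over basal fluorescence ratio during 140 s after agonist addition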
Hits are given with their value; n = inactive.

SMILES	M1 PAM	CHRM1 agonist	CHO-K1 Ca PAM	CHO-K1 Ca antag	CHO-K1 Ca ag	CHRM1 antagonist
O=C(NC(=S)NCCC1=CCCCC1)c1cncc(Br)c1	n	n	n	n	16	n
CN1C2CCC1CC(NC(=O)CSc1ccc(Cl)cc1)C2 (stereo unspecified)	n	n	n	n	n	53.0
COc1ccc2c(c1)CCc1cc(C(=O)N3CCN(c4ccc(N5CCOCC5)nn4)CC3)sc1-2	n	n	n	31	n	n
COc1ccccc1NS(=O)(=O)c1cccc(C(=O)NCC(c2ccccc2OC)N2CCCC2)c1 (stereo unspecified)	n	n	n	n	n	42
OC(CCN1CCC2CCC(C2)C1)c1ccc(Br)cc1 (stereo unspecified)	n	n	n	n	n	37.4
CCn1c(C)nnc1SCC(=O)Nc1ccc(Cl)cc1	n	n	n	n	n	n
CC(=O)Nc1ccc(S(=O)(=O)NCc2nc(-c3ccccc3Cl)no2)cc1	n	n	n	n	n	n
Cc1cc(NC(=O)CCC(=O)N(CC(=O)NC2CCCC2)Cc2ccccc2Cl)no1	n	n	n	48	n	n
CC(C)C(=O)Nc1ccc2c(c1)nc1n2CCSC1	n	n	n	n	n	n
CCOC(=O)N1CCC(NC(=O)c2cc(C(=O)Nc3ccc(F)cc3F)ccc2CO)CC1	n	n	n	29	n	n
Cc1ccc(N2C(=O)c3cccc4c(N)ccc(c34)C2=O)c2cccnc12	n	29	n	n	23	n
CCCn1c(=O)c(C(=O)NNC(=O)c2ccccc2Cl)c(O)c2ccccc21	n	30.3	n	n	21.0	n
CCOc1ccc(C(C(=O)NCC2CCCO2)N(C(=O)c2snc(C(N)=O)c2N)c2ccccc2F)cc1 (stereo unspecified)	n	n	n	40	n	n
CCN1C/C(=C/c2ccc(OC)c(O)c2)C(=O)/C(=C/c2ccc(OC)c(O)c2)C1	n	n	n	n	n	n
Cc1ccc(OCC(=O)NNC(=S)NC(=O)C2CCCCC2)c(C)c1	n	20.2	n	n	n	n
C[C@H](CO)N1C[C@H](C)[C@@H](CN(C)S(=O)(=O)c2ccccc2)Oc2ccc(NC(=O)CCC(F)(F)F)cc2C1=O	n	n	n	n	n	77
O=S(=O)([O-])CCC[N+]1(CC#Cc2ccccc2)CCCCC1	n	n	n	n	n	n
CN(Cc1ccccc1O)CC1CCCN(CCc2ccc(Cl)cc2)C1 (stereo unspecified)	n	n	n	n	n	80
O=C(CSc1nnc(NC2CCCCC2)s1)Nc1ccc2c(c1)C(=O)c1ccccc1C2=O	n	n	n	n	n	n
CCN1CCN(CCCNC(=O)CCC(=O)N2CCOc3ccc(Cl)cc32)CC1	n	n	n	n	n	n
CCOCCCNC(=O)CN1CCN(S(=O)(=O)c2ccc3c(c2)CCC3)CC1	n	n	n	n	n	n
C[C@H](CO)N1C[C@H](C)[C@@H](CN(C)S(=O)(=O)c2cccs2)Oc2ccc(NC(=O)Nc3ccc4c(c3)OCO4)cc2C1=O	n	n	n	n	n	41
FC(F)Oc1ccc(-c2c[n+]3c(n2-c2ccccc2)CCCCC3)cc1	n	n	n	n	n	n
CC(=O)N1CCc2c(sc(NC(=O)C3CCN(S(=O)(=O)c4cccs4)CC3)c2C(N)=O)C1	n	n	n	n	n	n
CCCCC(CC)CN=C(N)NC(N)=NCCCCCCN=C(N)NC(N)=NCC(CC)CCCC (stereo unspecified)	n	58.0	n	n	n	88.3
SMILES	M1 PAM	CHRM1 agonist	CHO-K1 Ca PAM	CHO-K1 Ca antag	CHO-K1 Ca ag	CHRM1 antagonist
CC(CN1C(C)CCCC1C)OC(=O)c1cccc(Br)c1 (stereo unspecified)	n	n	n	n	n	n
CN(C)S(=O)(=O)c1cccc(COC(=O)c2cccnc2Cl)c1	n	n	n	n	17	n
COc1ccc(C(=O)O)cc1S(=O)(=O)NCCCN1CCCC1=O	n	n	n	25	n	n
O=C(COC(=O)c1ccc(F)cc1F)NCCNC(=O)COC(=O)c1ccc(F)cc1F	n	n	n	n	n	n
COc1ccc(NC(=O)CNC(=O)C23CC4CC(CC(C4)C2)C3)c(OC)c1	n	n	n	n	n	n
CC(NC(=O)CCNS(=O)(=O)c1cccc2nonc12)c1ccccc1 (stereo unspecified)	n	n	n	n	n	n
O=C(CCN1CCN2CCCC2C1)N1c2ccccc2Sc2ccc(Cl)cc21 (stereo unspecified)	n	n	n	n	n	83

Source: PubChem (The Scripps Research Institute Molecular Screening Center)
